Measured values reported in the supplement of paper PMC3616981.

Compound: CC(C)c1cccc(C(C)C)c1N1C(=O)c2ccc(O)cc2C1=O
Experiment: reporter fold induction vs vehicle; higher = higher reporter activity
Method: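 Attagene multiplexed transcription-factor reporter assay (48 cis response elements and 25 trans nuclear-receptor constructs) treated with 5HPP-33 at 8 concentrations (0.091–200 µM). The response is fold induction of reporter activity relative to vehicle control. Cell line and time not stated in the paper; tested in ToxCast Phase II for this study.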

Target | reporter fold induction (0.091 µM) | reporter fold induction (0.274 µM) | reporter fold induction (0.823 µM) | reporter fold induction (2.469 µM) | reporter fold induction (7.407 µM) | reporter fold induction (22.22 µM) | reporter fold induction (66.67 µM) | reporter fold induction (200 µM)
TA_CIS | 1.06 | 1 | 1.04 | 0.923 | 0.983 | 1.08 | 1.39 | 1.22
Xbp1_CIS | 1.06 | 0.98 | 0.93 | 0.937 | 1.21 | 1.13 | 1.74 | 4.47
Myb_CIS | 0.995 | 0.98 | 1.02 | 0.983 | 0.998 | 0.979 | 1.03 | 1.13
GATA_CIS | 1 | 0.993 | 0.983 | 1.05 | 0.98 | 0.902 | 1.07 | 0.842
STAT3_CIS | 1.05 | 1 | 0.995 | 0.975 | 0.977 | 1.15 | 1.02 | 0.913
